An excerpt weighted towards active compounds, which were near 4% of everything screened.
Peg3 prom inh – inhibitors of Peg3 promoter. HeLa PEG-Prom luciferase reporter, luminescence, overnight. inhibition, % at 20 µM. 1.7% of 360,000 active. AID 588405;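 active means inhibition of at least 50% at 20 µM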
HIF-2a inh – blocks HIF-2a reporter activity; 0.72% of 360,000 active; AID 624352; inhibition, % at 18.8 µM; 786-0 RCC cells HIF-2a reporter, luciferase luminescence, overnight;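 active means inhibition of the luminescence signal of 40% or more relative to plate controls, in a single-dose primary screen at 18.75 µM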
TWEAK-Fn14 inh – TWEAK-Fn14 signaling inhibition; TWEAK-stimulated Fn14 reporter cells, luciferase luminescence, 8 h; inhibition, % at 10 µM; 2% of 360,000 active; AID 1159606; in the data active means inhibition above about 50%
KKLEB tox – CF airway cell cytotoxicity counter-screen; KKLEB CF airway cells viability, ATPlite luminescence, overnight; active compounds read low; cells stimulated with P. aeruginosa culture filtrate; activity change (cytotoxicity), % at 5 µM; 0.36% of 360,000 active;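 active means corrected activity change at or below -50% at 5 µM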
CF NFkB inh – cystic fibrosis NF-kB activation inhibition. KKLEB NF-kB-GFP reporter, PAF-induced, GFP fluorescence overnight. inhibition, % at 5 µM. 0.86% of 360,000 active;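 active means at least 50% inhibition at 5 µM, scaled per plate between neutral and stimulator controls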;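 further: PAF is a Pseudomonas aeruginosa culture filtrate used as stimulus; plate controls were PAF-stimulated DMSO wells for no effect and unstimulated DMSO wells for full effect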
TROY NFkB inh – blocks TROY-dependent signaling in reporter cells; inhibition, % at 10 µM; 0.98% of 360,000 active; Q293 LMP1-TROYcd NF-kB luciferase reporter, 4 h;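 active means compounds whose plate-normalised and pattern-corrected inhibition of the luciferase reporter signal at the single screening dose is 50% or more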
* hit, by the source's call; nt = no result shown.

SMILES	Peg3 prom inh	HIF-2a inh	TWEAK-Fn14 inh	KKLEB tox	CF NFkB inh	TROY NFkB inh
O=C(CN1c2ccccc2Sc2ccccc21)NNC(=O)Nc1ccc(Cl)c(Cl)c1	24.5	-6.6	23.2	16.8	1.6	59.3*
Cc1ccc(-n2nc3c(N4CCC(C(=O)NCc5ccc(C)o5)CC4)nnc(C)c3c2C)cc1	-2.3	6.6	-32.3	1.6	6.1	-25.6
COc1ccc(NC(=O)C2CCCN2S(=O)(=O)c2cccc3nsnc23)c(OC)c1 (centres undefined)	-8.1	-0.4	70.4*	16.1	-24.5	3.0
N#CC(=Cc1ccnc2ccccc12)c1ccccc1	-11.2	-51.6	13.8	1.5	23.5	16.3
C=CCSc1nc(-c2ccccc2)c(C#N)c(=O)[nH]1	12.2	-5.7	2.5	9.7	-0.8	10.8
CCN(CC)S(=O)(=O)c1ccc2c(c1)C(=NO)c1cc(S(=O)(=O)N(CC)CC)ccc1-2	51.3*	37.5	30.2	-44.5	42.8	49.7
O=C1CSC(=S)N1c1cccc(O)c1	31.9	48.4*	76.2*	-17.7	42.9	30.9
O=C(Nc1nc(-c2ccccc2)cs1)c1ccc2c(=O)n3c(nc2c1)CCCCC3	74.2*	-59.8	106.0*	16.5	3.6	71.4*
Cc1cc(C)c2nc(NNC(=O)c3ccc(S(=O)(=O)N4CCc5ccccc5C4)cc3)sc2c1	75.0*	1.8	-15.5	-21.2	13.3	-17.5
C[C@H](CO)N1C[C@H](C)[C@@H](CN(C)S(=O)(=O)c2cccs2)Oc2ccc(NC(=O)Nc3ccc(C(F)(F)F)cc3)cc2C1=O	39.5	17.2	60.2*	-16.6	14.0	30.7
Cc1ccc(C(=O)C=CC=Cc2ccccc2)cc1	-211.0	-195.4	41.0	1.7	-17.8	39.1
C=CCn1c(SCC(=O)c2[nH]c(C)c(C(=O)OCC)c2C)nc2scc(-c3ccc(OC)cc3)c2c1=O	53.8*	19.0	-140.3	-37.3	32.3	2.9
CC[C@H](C)[C@@H]1NC(=O)[C@@H](CC(C)C)NC(=O)[C@H](C(C)C)NC(=O)[C@H]2CSSC[C@H](NC1=O)C(=O)N2	97.9*	95.7*	106.7*	-106.0*	82.5*	86.3*
COCCN1CCN(C(=O)c2cc(COc3ccc(F)c(F)c3)on2)CC1	-45.8	-93.8	76.9*	8.0	-3.6	-23.3
Cc1ccc2nc(NC(=O)C3CCN(S(=O)(=O)c4cccc5nsnc45)CC3)sc2c1	-6.0	-27.0	92.2*	-5.7	17.0	42.3
CC(C)(C)OC(=O)N[C@@H](Cc1ccccc1)c1nnc(SCC(N)=O)o1	6.2	8.6	10.5	15.1	-6.3	-6.8
O=C(NCCn1cc(SCc2ccccc2)c2ccccc21)c1c(F)cccc1F	-2.4	-107.6	50.3*	2.7	15.1	22.1
Cc1ccccc1Oc1nc2c(C)cccn2c(=O)c1/C=C(\C#N)C(=O)Nc1c(C)n(C)n(-c2ccccc2)c1=O	15.2	36.7	52.5*	-18.9	36.1	43.7
Cc1ccccc1CN1C(=O)/C(=C\c2ccc(C(=O)NCCN3CCOCC3)cc2)Sc2ccccc21	56.6*	17.5	29.8	6.8	13.3	45.8
COc1ccc(/C=N/Nc2ncnc(Cl)c2N)cc1OC	-44.7	-35.4	1.6	-5.1	-5.3	1.1
COc1ccc(S(=O)(=O)N2c3ccccc3OCC2C)cc1 (centres undefined)	16.4	28.8	8.6	-8.2	17.7	26.1
CCN(CC)CCCN(C(=O)c1ccco1)c1nc(-c2ccc(Cl)cc2)cs1	64.0*	12.7	-50.5	0.2	7.4	-47.2
C=CCc1cccc(/C=N/NC(=O)CNc2cccc3ccccc23)c1O	27.4	-0.2	68.7*	-6.6	4.2	46.2
CCCNC(=O)C1(C)CCCN(C(=O)c2cccc(C(F)(F)F)c2)C1 (centres undefined)	-4.5	9.2	7.2	-4.3	3.0	-3.0
Cc1cc(C)cc(N=c2c([N+](=O)[O-])nn(-c3ccc4c(c3)OCCO4)n2O)c1	-58.9	-102.7	24.7	-11.6	20.0	34.3
SMILES	Peg3 prom inh	HIF-2a inh	TWEAK-Fn14 inh	KKLEB tox	CF NFkB inh	TROY NFkB inh
Cc1c(CCOC(=O)C23CC4(C)CC(C)(CC(C)(C4)C2)C3)sc[n+]1CC(=O)c1ccccc1	113.5*	13.2	-0.1	-11.7	23.3	31.0
O=C1C=CC(=O)N1Cc1ccccc1	103.9*	1.4	0.1	-20.8	76.5*	-0.6
CC1CCC2(CC1)NC(=O)N(CC(=O)NC1CCCCC1C)C2=O (centres undefined)	-1.5	15.8	10.3	3.1	-4.9	1.5
CCOc1ccc(-c2cnc3ccccc3n2)cc1	28.4	70.6*	94.3*	-14.6	-5.4	63.0*
COc1ccc(NCc2nnc(SCC(=O)Nc3nc(-c4ccccc4)cs3)n2-c2ccccc2)cc1	83.0*	11.0	-2.8	-11.8	-5.6	-5.0
O=C(OC1CC2CC1[C@H]1CCCCN1C2=O)N1CCC(c2ccccc2)CC1 (some centres undefined)	nt	12.5	-9.5	nt	nt	-9.1
CCOC(=O)c1ccc([N+](=O)[O-])c(CS(=O)(=O)c2ccc(Cl)cc2)c1	16.7	11.2	-9.8	-9.4	8.6	-0.7
O=C(COc1ccc2c3c(c(=O)oc2c1)CCCC3)N1CCN(c2ccccc2)CC1	10.6	-5.9	-3.6	3.8	-1.4	22.5
CC(C)CN(C(=O)COc1ccc([N+](=O)[O-])cc1)c1c(N)n(CC(C)C)c(=O)[nH]c1=O	8.4	-3.4	-3.6	11.8	-13.3	7.6
CC1CCN(CCCn2c(=S)[nH]c3ccc(N4CCOCC4)cc3c2=O)CC1	3.6	12.6	-16.3	-67.1*	8.5	7.9
CSc1ncnc2c1ncn2CCCN1CCN(C(=O)C2CC2)CC1	13.9	4.9	-14.1	4.3	-9.9	-2.5
CC1=CC2=NC(=O)/C(=C\c3ccc(-c4cccc(Cl)c4)o3)C(=N)N2O1	56.6*	11.7	3.9	-10.2	3.9	16.5
CN(C(=O)c1cc2ccccc2o1)c1c(N)n(Cc2ccccc2)c(=O)[nH]c1=O	-15.8	11.7	-25.4	0.9	24.7	-2.8
Cc1cnc(=O)[nH]c1SCc1cccc([N+](=O)[O-])c1	2.8	7.9	7.1	-5.0	13.1	28.9
O=C(Nc1cnn(C23CC4CC(CC(C4)C2)C3)c1)c1cnn2c(C(F)(F)F)cc(-c3ccco3)nc12	70.9*	2.2	95.7*	-25.2	15.9	81.4*
Cc1nc(C(=O)O)cc([N+](=O)[O-])c1C	1.2	13.0	-13.7	-18.9	-8.8	-6.9
CCC(=O)c1ccc2c(c1)OCCO2	-1.0	-17.9	5.2	1.0	24.8	-8.3
Cc1ccccc1CN(C)C1CCN(C)CC1	5.6	22.6	110.0*	-2.7	-7.0	22.0
CC1=C(C(=O)N(C)C)CC(CC(=O)NCCCCc2ccccc2)C(=O)N1Cc1ccc(C(C)(C)C)cc1 (centres undefined)	17.4	-7.9	14.4	15.2	-16.7	20.0
O=C(NCC(c1cccnc1)N1CCN(c2ccccc2F)CC1)C1CCCCC1 (centres undefined)	4.9	17.1	84.8*	6.6	-2.7	nt
Cc1nccc(-c2sc(-c3cccs3)nc2C)n1	-164.3	-194.7	-9.9	-7.0	-7.4	59.5*
Cc1c(C(=O)N/N=C/c2cccc(O)c2)nnn1-c1nonc1N	-22.7	-30.1	-11.5	12.1	-2.5	-21.2
CCOC(=O)N1CCN(S(=O)(=O)N2CCCC(C(=O)NCc3cc(OC)ccc3OC)C2)CC1 (centres undefined)	-3.8	11.9	2.9	8.6	-10.6	-13.2

High-throughput results from PubChem.
